Rows were chosen to be rich in hits. Some 18% of all compounds tested hit in one or more screens of this group.
TDP1 cell CPT: qHTS for Inhibitors of human tyrosyl-DNA phosphodiesterase 1 (TDP1): qHTS in cells in presence of CPT; hit rate 12% among 420,000; Potency, µM (top dose mostly 46.2 µM), for the others: at the top dose activity change, negative = growth inhibition, actives largely listed as inhibitors; chicken DT40 Tdp1-/-;hTDP1 cells + 20 nM CPT, ATP luminescence, 48 h; further: nearly all actives have a fitted effect of over 55% in size
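Chicken DT40 Tdp1-/- cells complemented with human TDP1, 400 cells/well, exposed to compounds plus 20 nM camptothecin for at least 48 h at 37 C; viability read as ATP content by CellTiter-Glo luminescence.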
VDR inh: Inhibitors of the vitamin D receptor (VDR): qHTS; Potency, µM, inactives show max response, negative = inhibition, most hits filed as inhibitors; hit rate 0.93% among 400,000; Vitamin D3 receptor (Homo sapiens), P11473; AID 504847, 2011; VDR-SRC2-3 peptide fluorescence polarization, 2 h
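FP read-out; VDR + SRC2-3 coactivator peptide; 23 nl compound by pintool; 2 h RT incubation; reagents held at 4 deg C, protected from light.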
DT40 TDP1 no CPT: qHTS for Inhibitors of human tyrosyl-DNA phosphodiesterase 1 (TDP1): qHTS in cells in absence of CPT | DT40 Tdp1-/- hTDP1 cells, no CPT, ATP luminescence, 48 h | Potency, µM (doses to about 46.2 µM), inactives show top-dose activity change, negative = growth inhibition, most hits filed as inhibitors | hit rate 15% among 420,000; further: nearly all actives have a fitted effect of over 55% in size
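Luminescent ATP content (CellTiter-Glo) served as the growth readout. Knockout chicken DT40 cells expressing human TDP1 were exposed to compounds without camptothecin for a minimum 48 hr at 37 °C.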
PLK1 PBD block: qHTS for Inhibitors of PLK1-PDB (polo-like kinase 1 - polo-box domain): Primary Screen; Potency, µM, for inactives: max response, negative = inhibition, actives largely listed as inhibitors; Plk1 PBD binding of FITC phosphopeptide, fluorescence polarization; Serine/threonine-protein kinase PLK1 (Homo sapiens), P53350; hit rate 2.8% among 360,000; further: series mostly up to about 57 µM; nearly all actives have a fitted effect of over 65% in size
Target sequence (P53350 whole entry, looked up, the tested form may be a part): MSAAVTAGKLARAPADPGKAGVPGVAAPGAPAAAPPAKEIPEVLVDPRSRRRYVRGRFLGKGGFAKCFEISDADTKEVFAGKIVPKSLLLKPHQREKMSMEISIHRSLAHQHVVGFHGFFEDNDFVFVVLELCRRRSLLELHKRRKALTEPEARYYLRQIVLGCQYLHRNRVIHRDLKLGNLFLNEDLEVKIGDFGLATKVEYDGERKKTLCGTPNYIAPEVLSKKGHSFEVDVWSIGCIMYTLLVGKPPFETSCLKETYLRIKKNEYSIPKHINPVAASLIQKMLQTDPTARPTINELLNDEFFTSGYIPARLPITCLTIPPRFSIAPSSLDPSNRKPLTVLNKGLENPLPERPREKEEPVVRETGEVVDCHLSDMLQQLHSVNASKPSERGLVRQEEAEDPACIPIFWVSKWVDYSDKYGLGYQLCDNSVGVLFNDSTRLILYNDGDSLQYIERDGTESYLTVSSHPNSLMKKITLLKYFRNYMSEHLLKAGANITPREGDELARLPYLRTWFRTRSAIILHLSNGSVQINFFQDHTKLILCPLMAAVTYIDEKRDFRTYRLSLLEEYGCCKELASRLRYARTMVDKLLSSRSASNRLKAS
GCN5L2 inh: qHTS Assay for Inhibitors of GCN5L2 | Histone acetyltransferase KAT2A (Homo sapiens), Q92830 | GCN5L2 HAT assay, ThioGlo1 CoA-SH fluorescence | Potency, µM (series often up to 58.9 µM), without a hit: top-dose activity change, negative = inhibition, usual class: inhibitors | hit rate 0.21% among 390,000 | AID 504327, 2011
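Preincubate 20nM GCN5L2 with compound 15 min, RT → add 50uM ThioGlo1 + 75uM H3(1-25) + 70uM acetyl-CoA → read fluorescence 0 and 20 min. Primary qHTS; fluorescent artifacts likely.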
TDP1 block: qHTS Assay for Inhibitors of Tyrosyl-DNA Phosphodiesterase (TDP1) | Potency, µM (top dose mostly 130 µM), for the others: top-dose activity change, negative = inhibition, usual class: inhibitors | hit rate 0.28% among 350,000 | recombinant TDP1, AlphaScreen DNA substrate cleavage; further: nearly all actives have a fitted effect of over 40% in size
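Compounds were preincubated with Tdp1 (1 nM final) for 15 min at room temperature before substrate (15 nM final) started a 5 min reaction; beads (10 ug/ml final) were then added for 10 min before AlphaScreen detection.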
Starred values were filed as active, the others as inactive; u = inconclusive; x = not tested or not shown; [ ] = remark or other dose. The call rests on the fitted dose curve; in most records, active means well fitted curve in the direction sought with a large enough effect; inconclusive means small, poorly fitted or top-dose-only effect, or another doubt; inactive means no such curve, though single readings can be large; an effect the other way counts as inactive or inconclusive. On the % scale 0 is the no-effect control and ±100 the full control effect; potency means the concentration at half of the fitted maximal effect.

SMILES	TDP1 cell CPT	VDR inh	DT40 TDP1 no CPT	PLK1 PBD block	GCN5L2 inh	TDP1 block
COc1cccc(C2=NN(C(C)=O)C(c3cn(-c4ccccc4)nc3-c3cccs3)C2)c1 (stereo not drawn)	5%	-15%	13%	x	-1%	-3%
COc1ccc(NC(=O)COc2ccc(-n3cnnn3)cc2)cc1OC	u	17%	23µM*	4%	-3%	1%
COc1ccc(C2OC(=O)CC2C(=O)NCc2ccc(Cl)cc2)cc1OC (stereo not drawn)	14%	3%	-21%	-4%	-2%	-2%
CCC(=O)Nc1ccc2ccccc2c1	5%	0%	9%	-1%	-4%	-2%
COc1ccc(NC(=O)N(C)C[C@H]2OCCCC[C@H](C)Oc3ccc(NS(=O)(=O)c4cn(C)cn4)cc3C(=O)N([C@H](C)CO)C[C@@H]2C)cc1	10%	x	13%	0%	x	x
Cc1ccc(S(=O)(=O)NC23CC4CC(CC(C4)C2)C3)cc1	u	-30%	21µM*	-5%	-4%	0%[56.1 µM]
O=C(CSc1n[nH]c(-c2ccc(F)cc2)n1)N1CCN(c2ccc(F)cc2)CC1	16µM*	16%	23µM*	x	3%	8%
CC(=O)c1ccc(NC(=O)C2=CC(c3cccs3)=NS(=O)(=O)N2C)cc1	u	13%	16µM*	-5%	-13%	6%
O=C(N/C(=C/c1ccc(F)cc1)C(=O)N1CCOCC1)c1ccco1	1%	x	2%	6%	x	x
O=[N+]([O-])c1cccc(-c2csc(N/N=C/c3cccc(O)c3)n2)c1	u	18%	21µM*	-26%	-7%	6%
Cc1c(C(=O)N2CCNCC2)oc2ccccc12	8%	-1%	7%	-12%	0%	x
CCOc1cccc2cc(-c3nc(-c4ccccc4C)no3)c(=O)oc12	-14%	5%	u	x	-15%	5%
Cc1c(/C=N/NC(=O)CNc2ccccc2)c2ccccn2c1C(=O)c1ccc(Cl)cc1	u	13%	u	-18%	-8%	8%
COc1ccc(NC(=O)Nc2ccc(F)cc2F)c(C)c1	u	-4%	u	-1%	-2%	6%
O=C(NCc1cccc(Cl)c1)C1Cc2c(-c3ccccc3)ccnc2O1 (stereo not drawn)	29µM*	x	16µM*	-3%	x	x
COCCN(CC(=O)Nc1ccccc1C(F)(F)F)C(=O)c1ccc(-n2cccn2)cc1	-17%	0%	0%	-3%	-2%	0%
CC1=NN(c2ccc(C)cc2)C(=O)/C1=C\C=C\c1ccccc1	12µM*	79µM*	9.2µM*	-28%	0%	1%
Cc1ccc2c(c1)N(C(=O)CCC(=O)N1CCOCC1)CC(C)O2 (stereo not drawn)	-1%	-4%	-5%	0%	32%	x
CCOC(=O)c1ccc(NC(=O)C2CCCN(c3ccc(Sc4ccc(C)cc4)nn3)C2)cc1 (stereo not drawn)	u	-1%	8.2µM*	x	-10%	-4%
COc1ccc2nc(NC(=O)c3cc(=O)c4ccccc4o3)sc2c1	-2%	8%	-25%	x	-9%	6%
CCOc1ccc(-c2n[nH]c(C)c2Oc2ccccc2OC)c(O)c1	u	-6%	u	-4%	-11%	4%
CCC(=O)Nc1ccc(CC)cc1-c1nc2ccccc2n(CC(=O)Nc2cccc(Cl)c2)c1=O	21µM*	13%	u	x	2%	6%
Oc1ccccc1C1C=C(c2ccc3c(c2)OCO3)NC(c2c(F)cccc2Cl)N1 (stereo not drawn)	x	u	x	x	x	3%
O=C(Nc1ccc(F)cc1F)N1CCc2c(sc3c2CCCC3)C1c1ccc(F)cc1 (stereo not drawn)	u	-1%	18µM*	x	-7%	4%
Fc1ccc(Nc2c3c(nc4ccccc24)CCC3)cc1	5.2µM*	6%	10µM*	5%	-13%	4%
SMILES	TDP1 cell CPT	VDR inh	DT40 TDP1 no CPT	PLK1 PBD block	GCN5L2 inh	TDP1 block
CNC(=S)N1CCC(NC(=O)c2ccco2)CC1	x	x	x	x	0%	x
CCOC(=O)C1(Cc2ccccc2)NC(c2ccccc2F)C2C(=O)N(CC)C(=O)C21 (stereo not drawn)	23µM*	7%	7.3µM*	-9%	-2%	2%
Cc1ccc([N+](=O)[O-])cc1Nc1nc(N2CCCC2)nc(N2CCCC2)n1	u	79µM*	u	19µM*	-7%	x
O=c1/c(=C/c2ccccn2)sc2n1CN(c1ccccc1)CN=2	-17%	-18%	u	-23%	-1%	6%
Cc1ccc(Sc2ccc(N3CCC(C(=O)Nc4ccc(Cl)cc4)CC3)nn2)cc1	15µM*	3%	18µM*	x	-7%	2%
O=C(CCC(=O)OCC(=O)c1ccc(Cl)cc1)Nc1ccc(Oc2ccccc2)cc1	-3%	-14%	-10%	x	21%	x
COc1ccc(-c2nc(Cn3c(SCc4cccc(Cl)c4)nc4ccncc43)c(C)o2)cc1	23µM*	23%	u	x	0%	5%
Nc1nc(Cl)nc2c1ncn2C1CCC(CO)O1 (stereo not drawn)	1µM*	x	1.5µM*	-1%	x	x
Cc1ccc(C2=NS(=O)(=O)N(C)C(C(=O)Nc3cc(C)n(CC(=O)N4CCC(C)CC4)n3)=C2)cc1	u	2%	21µM*	1%	-5%	7%
CC1CN(c2ccc([N+](=O)[O-])c(NCCOc3ccccc3)c2)CC(C)N1 (stereo not drawn)	u	-16%	u	-8%	-3%	8%
COc1ccc(NC(=O)c2sc(=O)n(Cc3ccccc3C#N)c2C)cc1OC	u	x	u	-11%	x	x
Cc1ccc(OCC(=O)c2cc(C)n(-c3cc(C)on3)c2C)c([N+](=O)[O-])n1	10µM*	-11%	u	-15%	-2%	5%
CCOC(=O)C1CCCN(C(=O)Cn2ncc3c(C)n(Cc4ccc(Cl)cc4)c(C)c3c2=O)C1 (stereo not drawn)	8.2µM*	11%	8.2µM*	x	-8%	3%
CCCn1c(=O)n(-c2cc(Cl)c(OC)cc2OC)c(=O)c2c3c(sc21)CN(C(C)=O)CC3	u	-8%	u	x	1%	-5%
